The values that follow come from PubChem BioAssay (NCATS).

Assay [1] concerns NIH3T3. The experiment in a line: Cytotoxic Profiling of Annotated Libraries Using Quantitative High-Throughput Screening (AID 1296008). Particulars: Five cell lines viability, CellTiter-Glo ATP luminescence, 48-72 h; max response: stronger effect = lower value. In outline:
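Cytotoxicity was measured as CellTiter-Glo ATP luminescence, read after 10 min at room temperature. Compound treatment of the cells lasted 48 or 72 hr at 37 degrees Celsius in a qHTS format.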

Assay [2] concerns CRL-7250. The experiment in a line: qHTS assay to identify novel small-molecules to repurpose for Merkel cell carcinoma treatment (AID 1296009). The settings on record: MCC and control cell lines, CellTiter-Glo viability, 72 h; at 44.8 µM (top of the series) unless noted. In outline:
(§1)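 72 hr, 37 degree celsius; NPC 8-pt / MIPE 11-pt dose response; compound pinned in DMSO; CellTiter-Glo, 10 min RT, luminescence; normalized to no-cell and DMSO controls.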
(In general: Quantitative high-throughput screening tests each substance at several concentrations.)

Assay [3] concerns MCC-13. The description is as above. Particulars: MCC and control cell lines, CellTiter-Glo viability, 72 h; series mostly up to 46 µM. In short, it runs like this: as §1
(In general: Cellular ATP, detected with luciferase, serves as a proxy for viable cell number.)

Assay [4] deals with MCC-26. The assay is described as above. The settings on record: MCC and control cell lines, CellTiter-Glo viability, 72 h; series mostly up to 46 µM. In outline:
as §1

Assay [5] has as its system MKL-1. Described as above. Particulars: MCC and control cell lines, CellTiter-Glo viability, 72 h; series mostly up to 46 µM. In outline:
as §1

Assay [6] concerns MKL-2. Described as above. The settings on record: MCC and control cell lines, CellTiter-Glo viability, 72 h; series mostly up to 46 µM. In short, it runs like this: as §1
For assay [7], the system named is NIH3T3. Described as above. Particulars: MCC and control cell lines, CellTiter-Glo viability, 72 h; at 44.8 µM (top of the series) unless noted. In outline: as §1
Assay [8] has as its system UISO. The description is as above. The settings on record: MCC and control cell lines, CellTiter-Glo viability, 72 h; series mostly up to 46 µM. In short, it runs like this:
as §1

In assay [9] the test system is HACAT. The description is as above. The settings on record: MCC and control cell lines, CellTiter-Glo viability, 72 h; at 44.8 µM (top of the series) unless noted. In short, it runs like this:
as §1

Assay [10] deals with HEK293T. The assay is described as above. Particulars: MCC and control cell lines, CellTiter-Glo viability, 72 h; at 44.8 µM (top of the series) unless noted. In short, it runs like this:
as §1

Inconclusive results are not listed. Unmarked numbers belong to inactive results. Active and inactive are the calls of the source. Calls follow the shape of the dose curve; as a rule, active = well fitted inhibition curve with a large enough effect; inconclusive = small, poorly fitted or top-dose-only effect; inactive = flat fitted curve, though single readings scatter.
% is scaled to controls: 0 for no effect and ±100 for the full control effect; potency is read from the fitted curve at half-maximal effect.
Also: nearly all actives have a fitted effect of over 60% in size.

Turning to `CC(C)(C)c1cc(C=C(C#N)C#N)cc(Br)c1O`, the molecule was called inactive in assay [1], in assay [2] and in assay [7]. Moreover, the Potency entry in [3], in assay [4], in assay [5], in assay [6] and in [8] was “inactive” throughout.
For the molecule `C=C[C@@H]1CN2CCC1C[C@H]2[C@H](O)c1ccnc2ccccc12` (some centres undefined), in [1], the max response was -22.5%. Further, the molecule was classed as inactive in assay [2]. The Potency result in assay [3], in assay [4], in [5], in assay [6] and in [8] was “inactive” throughout.
As for `C/C=C(/C)C(=O)O[C@H]1C(C)=C2[C@H]([C@@H]1OC(=O)CCCCCCC)[C@@](C)(OC(C)=O)C[C@H](OC(=O)CCC)[C@@]1(O)[C@H]2OC(=O)[C@@]1(C)O`, the Potency in [1] was 51.7 nM (active).
`CCN1C[C@]2(OC(=O)c3ccccc3NC(C)=O)CC[C@H](OC)[C@@]34[C@H]5CC6[C@@H](OC)C[C@](O)(C(C[C@@H]23)[C@@H]14)[C@@]5(O)[C@@H]6OC`: the molecule was classed as inactive in assay [1], in [2], in assay [9] and in [7]. In addition, the Potency entry in assay [3], in assay [4], in assay [5], in assay [6] and in [8] was “inactive” throughout.
`Cc1ccccc1-n1c(Cn2ncc3c(N)ncnc32)nc2cccc(C)c2c1=O`: the max response in [1] is 1.98%. For the same molecule, the call in assay [1], in assay [2], in [9], in [10] and in assay [7] was inactive. The figures for the Potency in assay [3] and in assay [8] were 13.2 µM (active) and 1.32 µM (active), respectively. Also, the Potency result in assay [6] is “inactive”.
With `CCNC(=O)CC1N=C(c2ccc(Cl)cc2)c2cc(OC)ccc2-n2c(C)nnc21` (centres undefined), in [1], the max response is 4.41%. Also, the call in assay [1], in assay [10] and in assay [7] was inactive. In addition, the Potency entry in [3], in assay [4], in assay [5] and in assay [8] was “inactive” in each case.
As to `COc1ccc(CC2NCCc3cc(OC)c(OC)cc32)cc1OC` (centres undefined), the max response in assay [1] was -2.7%. Besides, the molecule was called inactive in assay [9]. Besides, the Potency entry in [3], in assay [4], in [5], in assay [6] and in assay [8] was “inactive” each time.
